Inconclusive results are not listed. Values without a mark were called inactive. Activity calls are given as the source filed them. Calls come from the whole dose curve; as a rule, active = well fitted curve in the direction sought with a large enough effect; inconclusive = small, poorly fitted or top-dose-only effect, or another doubt; inactive = no such curve, though single readings can be large; an effect the other way counts as inactive or inconclusive.
What was measured:
[1] = Quantitative High-Throughput drug screen in 47 multiple myeloma cell lines against the NCATS MIPE library collection: NCIH929_DSMZ cell viability assay (AID 1918978); note: nearly all actives have a fitted effect of over 35% in size
In short: (§1)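 500 cells/well; MIPE 4.0 drugs pin-transferred; 48 h, 37C, 5% CO2. CellTiter-Glo, 5 min RT, luminescence. Controls: DMSO 100%, media 0%.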

[2] = Quantitative High-Throughput drug screen in 47 multiple myeloma cell lines against the NCATS MIPE library collection: OCIMY1_PLB cell viability assay (AID 1918979); note: nearly all actives have a fitted effect of over 35% in size;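 for viability: 100% = DMSO-only wells and 0% = cell-free media-only wells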
In short: as §1

[3] = Quantitative High-Throughput drug screen in 47 multiple myeloma cell lines against the NCATS MIPE library collection: MM1S_ATCC cell viability assay (AID 1918980); note: nearly all actives have a fitted effect of over 45% in size
In short: as §1

[4] = Quantitative High-Throughput drug screen in 47 multiple myeloma cell lines against the NCATS MIPE library collection: MM1R_ATCC cell viability assay (AID 1918981); note: nearly all actives have a fitted effect of over 35% in size
In short: as §1

[5] = Quantitative High-Throughput drug screen in 47 multiple myeloma cell lines against the NCATS MIPE library collection: LP1_DSMZ cell viability assay (AID 1918982); note: nearly all actives have a fitted effect of over 35% in size
In short: as §1

[6] = Quantitative High-Throughput drug screen in 47 multiple myeloma cell lines against the NCATS MIPE library collection: KMS28PE_JCRB cell viability assay (AID 1918983); note: nearly all actives have a fitted effect of over 35% in size
In short: as §1

[7] = Quantitative High-Throughput drug screen in 47 multiple myeloma cell lines against the NCATS MIPE library collection: OCIMY7_PLB cell viability assay (AID 1918987); settings: OCI-MY7 myeloma viability, CellTiter-Glo ATP, 48 h; viability (% of DMSO): at 45.8 µM (top of the series); note: nearly all actives have a fitted effect of over 65% in size
In short: as §1

[8] = Quantitative High-Throughput drug screen in 47 multiple myeloma cell lines against the NCATS MIPE library collection: OCIMY5_PLB cell viability assay (AID 1918988); note: nearly all actives have a fitted effect of over 65% in size
In short: as §1

[9] = Quantitative High-Throughput drug screen in 47 multiple myeloma cell lines against the NCATS MIPE library collection: OPM1_PLB cell viability assay (AID 1918989); note: nearly all actives have a fitted effect of over 40% in size
In short: as §1

[10] = Quantitative High-Throughput drug screen in 47 multiple myeloma cell lines against the NCATS MIPE library collection: SKMM1_PLB cell viability assay (AID 1919863); settings: SKMM1 myeloma viability, CellTiter-Glo ATP, 48 h; viability: active compounds read low; note: nearly all actives have a fitted effect of over 35% in size
In short: as §1

[11] = Quantitative High-Throughput drug screen in 47 multiple myeloma cell lines against the NCATS MIPE library collection: U266_ATCC cell viability assay (AID 1919864); note: nearly all actives have a fitted effect of over 35% in size;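 for viability (% of DMSO control): 0% = media-only wells without cells and 100% = DMSO-only wells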
In short: as §1

[12] = Quantitative High-Throughput drug screen in 47 multiple myeloma cell lines against the NCATS MIPE library collection: XG6_PLB cell viability assay (AID 1919865); note: nearly all actives have a fitted effect of over 40% in size
In short: as §1

[13] = Quantitative High-Throughput drug screen in 47 multiple myeloma cell lines against the NCATS MIPE library collection: XG1_PLB cell viability assay (AID 1919866); note: nearly all actives have a fitted effect of over 35% in size
In short: as §1

[14] = Quantitative High-Throughput drug screen in 47 multiple myeloma cell lines against the NCATS MIPE library collection: VP6_DJ cell viability assay (AID 1919867); note: nearly all actives have a fitted effect of over 40% in size
In short: as §1

[15] = Quantitative High-Throughput drug screen in 47 multiple myeloma cell lines against the NCATS MIPE library collection: PE2_PLB cell viability assay (AID 1919869); note: nearly all actives have a fitted effect of over 35% in size
In short: as §1

[16] = Quantitative High-Throughput drug screen in 47 multiple myeloma cell lines against the NCATS MIPE library collection: PCM6_Riken cell viability assay (AID 1919870); note: nearly all actives have a fitted effect of over 30% in size
In short: as §1

[17] = Quantitative High-Throughput drug screen in 47 multiple myeloma cell lines against the NCATS MIPE library collection: KMS34_JCRB cell viability assay (AID 1918985); note: nearly all actives have a fitted effect of over 40% in size
In short: as §1

[18] = Quantitative High-Throughput drug screen in 47 multiple myeloma cell lines against the NCATS MIPE library collection: RPMI8226_ATCC cell viability assay (AID 1919871); note: nearly all actives have a fitted effect of over 30% in size
In short: as §1

[19] = Quantitative High-Throughput drug screen in 47 multiple myeloma cell lines against the NCATS MIPE library collection: L363_DSMZ cell viability assay (AID 1918984); note: nearly all actives have a fitted effect of over 40% in size
In short: as §1

[20] = Quantitative High-Throughput drug screen in 47 multiple myeloma cell lines against the NCATS MIPE library collection: UTMC2_PLB cell viability assay (AID 1919868); settings: CellTiter-Glo ATP luminescence, 48 h; viability (% of DMSO control): at 45.8 µM (top of the series); note: nearly all actives have a fitted effect of over 55% in size;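 for viability (% of DMSO control): 100% = DMSO-only wells and 0% = media-only wells without cells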
In short: as §1
Potency is the fitted concentration of half-maximal effect.

## O=C(Nc1ccccc1-c1cn2c(CN3CCNCC3)csc2n1)c1cnc2ccccc2n1
[1]
  Potency: 7.43 µM (active)
[2]
  Potency: 16.6 µM (active)
[3]
  Potency: 23.5 µM (active)
[4]
  Potency: 20.9 µM (active)
[5]
  Potency: 23.5 µM (active)
[6]
  Potency: 23.5 µM (active)
[7]
  Potency: 9.35 µM (active)
[8]
  Potency: 8.33 µM (active)
[9]
  Potency: 8.33 µM (active)
[10]
  Potency: 4.69 µM (active)
[11]
  Potency: 11.8 µM (active)
[12]
  Potency: 9.35 µM (active)
[13]
  Potency: 7.43 µM (active)
[14]
  Potency: 9.35 µM (active)
[15]
  Potency: 8.33 µM (active)
[16]
  Potency: 10.5 µM (active)

## CC(C(=O)O)c1ccc(-c2ccccc2)c(F)c1 (stereo unspecified)
[1]
  Potency: 16.6 µM (active)
[2]
  Potency: inactive
[3]
  Potency: 26.4 µM (active)
[4]
  Potency: inactive
[5]
  Potency: inactive
[6]
  Potency: inactive
[17]
  Potency: inactive
[7]
  Potency: 14.8 µM (active)
[10]
  viability: 102%
[11]
  Potency: 20.9 µM (active)
[12]
  Potency: 20.9 µM (active)
[13]
  Potency: 9.35 µM (active)
[14]
  Potency: 13.2 µM (active)
[16]
  Potency: 14.8 µM (active)
[18]
  Potency: inactive

## O=C1c2ccccc2-[n+]2ccc3c([nH]c4ccccc43)c21
[1]
  Potency: 3.32 µM (active)
[2]
  Potency: 3.72 µM (active)
[3]
  Potency: 2.64 µM (active)
[4]
  Potency: 2.09 µM (active)
[5]
  Potency: 2.35 µM (active)
[6]
  Potency: 2.35 µM (active)
[19]
  Potency: 3.72 µM (active)
[17]
  Potency: 0.833 µM (active)
[7]
  Potency: 0.264 µM (active)
[8]
  Potency: 1.05 µM (active)
[9]
  Potency: 0.935 µM (active)
[10]
  Potency: 2.96 µM (active)
[11]
  Potency: 2.35 µM (active)
[12]
  Potency: 1.48 µM (active)
[13]
  Potency: 1.05 µM (active)
[20]
  Potency: 1.32 µM (active)
[15]
  Potency: 1.87 µM (active)
[16]
  Potency: 0.59 µM (active)

## CC=CC(=O)N(CC)c1ccccc1C
[1]
  Potency: inactive
[2]
  Potency: inactive
[3]
  Potency: 6.62 µM (active)
[4]
  Potency: inactive
[5]
  Potency: inactive
[6]
  Potency: inactive
[19]
  Potency: inactive
[8]
  Potency: inactive
[9]
  Potency: inactive
[10]
  viability: 126%
[11]
  Potency: inactive
[12]
  Potency: 23.5 µM (active)
[13]
  Potency: 26.4 µM (active)
[20]
  Potency: inactive
[15]
  Potency: inactive
[18]
  Potency: 3.72 µM (active)

## COc1ccc(-c2oc3c(CC=C(C)C)c(OC4O[C@H](CO)[C@@H](O)[C@H](O)[C@@H]4O)cc(O)c3c(=O)c2OC2O[C@@H](C)[C@H](O)[C@@H](O)[C@@H]2O)cc1 (stereo partly specified)
[1]
  Potency: 29.6 µM (active)
[2]
  Potency: 23.5 µM (active)
[3]
  Potency: 20.9 µM (active)
[4]
  Potency: 20.9 µM (active)
[5]
  Potency: 20.9 µM (active)
[19]
  Potency: 13.2 µM (active)
[7]
  Potency: 13.2 µM (active)
[8]
  Potency: 20.9 µM (active)
[9]
  Potency: 26.4 µM (active)
[10]
  Potency: 20.9 µM (active)
[12]
  Potency: 23.5 µM (active)
[13]
  Potency: 18.7 µM (active)
[14]
  Potency: 16.6 µM (active)
[15]
  Potency: 23.5 µM (active)
[16]
  Potency: 16.6 µM (active)
[18]
  Potency: 20.9 µM (active)
